Reference: PubChem BioAssay (EPA / NIEHS)
Results filed as inconclusive are left out. Calls of active or inactive are those of the source. How the source made its calls, unless noted: active means hit-call score of the fitted dose curve at least 0.9, where 1 is the maximum; inconclusive means response in the unintended direction; inactive means score below 0.9.

How the values were obtained:
[1] = target: Cellular tumor antigen p53 (Homo sapiens) (UniProt P04637); experiment: TOX21_p53_BLA_p2_ratio: Tox21 HCT-116 p53 Agonism Beta-lactamase Assay, Ratio, Phase 2 (AID 2283592)
Method in brief: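 Readout: blue/green (460/530 nm) FRET emission ratio after 2 h CCF4-AM loading at room temperature, excitation 405 nm. HCT116 p53 bla cells, 16 h compound exposure at 37C, 5% CO2; agonist direction fitted against DMSO baseline.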

[2] = TOX21_p53_BLA_p3_viability: Viability Assessment in the Tox21 HCT-116 p53 Agonism Beta-lactamase Assay, Phase 3 (AID 2283593);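 further: cells exposed to compound for 16 h before reading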
Method in brief: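 HCT116 cells, 4000/well, dosed 5 h after plating by pin transfer (217-fold dilution from DMSO stock) and incubated 16 h at 37C, 5% CO2. Viability read as ATP luminescence with CellTiter-Glo after 30 min at room temperature.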

[3] = target: Cellular tumor antigen p53 (Homo sapiens) (UniProt P04637); experiment: TOX21_p53_BLA_p3_ratio: Tox21 HCT-116 p53 Agonism Beta-lactamase Assay, Ratio, Phase 3 (AID 2283596)
Method in brief: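 Cells were seeded at 4000/well, rested 5 h at 37C, then dosed with DMSO compound solutions (217-fold dilution) for 16 h. CCF4-AM substrate was loaded for 2 h at room temperature, and the 460/530 nm emission ratio was fitted for gain of signal versus DMSO.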

[4] = TOX21_p53_BLA_p4_viability: Viability Assessment in the Tox21 HCT-116 p53 Agonism Beta-lactamase Assay, Phase 4 (AID 2283597);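 further: hits lower the luminescence signal meaning cytotoxicity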
Method in brief: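 ATP content by CellTiter-Glo luminescence, 30 min RT, read after the beta-lactamase ratio step. Cells: HCT116, 4000/well, compound added after 5 h, exposure 16 h at 37C. Signal loss = reduced viability.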

[5] = target: Cellular tumor antigen p53 (Homo sapiens) (UniProt P04637); experiment: TOX21_p53_BLA_p5_ratio: Tox21 HCT-116 p53 Agonism Beta-lactamase Assay, Ratio, Phase 5 (AID 2283599)
Method in brief: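 HCT-116 p53-bla cells (4000/well) plated 5 h, dosed with compound (217-fold DMSO dilution) for 16 h at 37 C; CCF4-AM substrate 2 h at room temperature. Activity is the 460/530 nm emission ratio (405 nm excitation), fitted in gain-of-signal direction versus DMSO.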

[6] = TOX21_p53_BLA_p5_viability: Viability Assessment in the Tox21 HCT-116 p53 Agonism Beta-lactamase Assay, Phase 5 (AID 2283600)
Method in brief: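 ATP luminescence (CellTiter-Glo, 30 min, RT) served as the viability read-out, with loss of signal indicating cytotoxicity. Compounds in DMSO were pinned at a 217-fold dilution onto 4000 cells/well and incubated 16 h, 37C.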

[7] = target: Cellular tumor antigen p53 (Homo sapiens) (UniProt P04637); experiment: TOX21_p53_BLA_p4_ratio: Tox21 HCT-116 p53 Agonism Beta-lactamase Assay, Ratio, Phase 4 (AID 2283601)
Method in brief: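 HCT-116 p53 beta-lactamase reporter cells (4000/well) preincubated 5 h, then compound (217-fold dilution of DMSO stock) for 16 h at 37C. CCF4-AM substrate added 2 h at room temperature; 460/530 nm emission ratio fitted upward versus DMSO.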

[8] = CCTE_Harrill_HTTr_Viability_MCF7: CCTE's 6-hour Cell Viability Assessment for the High-Throughput Transcriptomics (HTTr) Platform, in MCF-7 cells cultured in DMEM + 10% fetal bovine serum, Harrill Lab (AID 2284010; active means hit-call score of the fitted dose curve at least 0.9, where 1 is the maximum; inactive means score below 0.9)
Method in brief: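 Read-out is propidium iodide gain of signal by high-content imaging, reflecting membrane integrity loss. Measurements are taken 6 h after dosing, eight concentrations per chemical, with DMSO serving as baseline for bidirectional curve fitting.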

[9] = CCTE_Harrill_HTTr_Apoptosis_MCF7: CCTE's 6-hour Apoptosis Assessment for the High-Throughput Transcriptomics (HTTr) Platform, in MCF-7 cells cultured in DMEM + 10% fetal bovine serum, Harrill Lab (AID 2284011; active means hit-call score of the fitted dose curve at least 0.9, where 1 is the maximum; inactive means score below 0.9)
Method in brief: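 Read-out: CellEvent Caspase 3/7 Green signal by high content imaging, gain-of-signal indicating apoptosis. MCF-7 cells, DMEM + 10% FBS, eight-point dilution series, 6 h exposure. Curves fitted bidirectionally relative to DMSO negative control.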

[10] = CCTE_Harrill_HTTr_CellCount_MCF7: CCTE's Cell Proliferation Assessment for the High-Throughput Transcriptomics (HTTr) Platform, Harrill Lab (AID 2284012);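 further: cells exposed to compound for six hours; intended direction is loss of nuclei count meaning fewer cells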
Method in brief: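 Cell count served as viability reporter: loss of Hoechst-stained nuclei, counted by high content imaging, marks decreased growth or survival. Exposure was 6 h in MCF-7 cells across eight concentrations, with DMSO as baseline.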

Cellular tumor antigen p53 (Homo sapiens), sequence (P04637 whole entry, looked up): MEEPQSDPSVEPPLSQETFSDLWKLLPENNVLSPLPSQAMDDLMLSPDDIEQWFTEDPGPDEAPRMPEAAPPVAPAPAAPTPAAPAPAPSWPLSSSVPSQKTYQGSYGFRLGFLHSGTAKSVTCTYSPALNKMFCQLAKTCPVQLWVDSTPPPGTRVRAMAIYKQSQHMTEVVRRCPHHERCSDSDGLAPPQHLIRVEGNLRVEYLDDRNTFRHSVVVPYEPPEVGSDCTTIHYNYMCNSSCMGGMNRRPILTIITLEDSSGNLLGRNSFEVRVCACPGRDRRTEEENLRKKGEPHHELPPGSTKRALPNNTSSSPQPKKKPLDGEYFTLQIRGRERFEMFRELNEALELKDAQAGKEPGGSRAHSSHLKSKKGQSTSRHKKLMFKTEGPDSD

| SMILES | outcome [1] | outcome [2] | outcome [3] | outcome [4] | outcome [5] | outcome [6] | outcome [7] | outcome [8] | outcome [9] | outcome [10] | AC50 [1] | AC50 [3] | AC50 [5] | AC50 [7] |
| --- | --- | --- | --- | --- | --- | --- | --- | --- | --- | --- | --- | --- | --- | --- |
| CCOc1ccccc1C(N)=O | inactive | inactive | inactive | inactive | inactive | inactive | inactive | – | – | – | – | – | – | – |
| Nc1c2c(nc3ccccc13)CCCC2 | inactive | inactive | inactive | inactive | inactive | inactive | inactive | inactive | inactive | inactive | – | – | – | – |
| COc1cccc(N(C)C(=S)Oc2ccc3c(c2)CCCC3)n1 | inactive | inactive | inactive | inactive | inactive | inactive | inactive | – | – | – | – | – | – | – |
| O=C1N=C(O)CN1N=Cc1ccc(-c2ccc([N+](=O)[O-])cc2)o1 | inactive | inactive | inactive | inactive | inactive | inactive | inactive | – | – | – | – | – | – | – |
| CN[C@@H]1[C@@H](O[C@H]2O[C@H](CO)[C@@H](N)[C@H](O)[C@H]2O)O[C@H]2C[C@@H](N)[C@@H](O[C@H]3[C@H](O)[C@@H](O)[C@H](N)C[C@@H]3N)O[C@@H]2[C@@H]1O | inactive | inactive | inactive | inactive | inactive | inactive | inactive | – | – | – | – | – | – | – |
| COc1ccc(-c2noc(CC(=O)O)c2-c2ccc(OC)cc2)cc1 | inactive | inactive | inactive | inactive | inactive | inactive | inactive | – | – | – | – | – | – | – |
| CCOC(=O)c1c(N)sc2c1CCN(Cc1ccccc1)C2 | inactive | inactive | inactive | inactive | inactive | inactive | inactive | – | – | – | – | – | – | – |
| Cc1ccc(O)c2ncccc12 | inactive | inactive | inactive | inactive | inactive | inactive | inactive | – | – | – | – | – | – | – |
| CCOC(=O)CC#N | inactive | inactive | inactive | inactive | inactive | inactive | inactive | – | – | – | – | – | – | – |
| CN1C(=O)CN2CCc3ccccc3C2c2cc(Cl)ccc21 (stereo not given) | – | inactive | – | inactive | – | – | – | – | – | – | 35.6 µM (active) | 39.8 µM (active) | 22.8 µM (active) | 33.8 µM (active) |
| O=C(O)c1nc(=O)[nH]c(=O)[nH]1 | inactive | inactive | inactive | inactive | inactive | inactive | inactive | – | – | – | – | – | – | – |
| CCO[Si](CC(C)C)(OCC)OCC | inactive | inactive | inactive | inactive | inactive | – | inactive | – | – | – | – | – | – | – |
